Where “and” joins values, the source holds several entries; their conditions need not be identical. Equal values may be shown once. Records with an inconclusive call do not appear. Where a structure was tested more than once in an assay, its records may differ in their call. Calls of active or inactive are those of the source. Unless noted, calls come from the whole dose curve; as a rule, active = well fitted curve in the direction sought with a large enough effect in the repeat runs; inconclusive = weak or mixed curves; inactive = no such curve, though single readings can be large; an effect the other way counts as inactive or inconclusive.

A short description of assay [1]: qHTS assay to identify small molecule agonists of the vitamin D receptor (VDR) signaling pathway - cell viability counter screen (AID 743224). Note: nearly all actives have a fitted effect of over 50% in size. Note: potency is the fitted concentration of half-maximal effect. Put shortly: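 Plated VDR-bla cells (4 h, 37C) received compound, incubated 16 h, then LiveBLAzer substrate 2 h RT; CellTiter-Glo added afterwards, luminescence read at 30 min.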
Assay [2] in a line: qHTS assay to identify small molecule antagonists of the vitamin D receptor (VDR) signaling pathway - cell viability counter screen (AID 743225). Note: nearly all actives have a fitted effect of over 50% in size. Put shortly:
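Cells (VDR-UAS-bla HEK 293T) are plated, rested 4 h at 37C, dosed with compound and 3 nM final 1-alpha,25-dihydroxy vitamin D3, and incubated 16 h. Viability is taken from CellTiter-Glo luminescence in the reporter wells.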
For orientation: In qHTS, concentration-response curves come from the screen itself.

Assay [3] in a line: qHTS assay to identify small molecule agonists of the NFkB signaling pathway (AID 1159509; active = well fitted curve in the direction sought with a large enough effect in the signal ratio in the repeat runs, not every such curve was filed as active; the % refers to the signal ratio). Put shortly: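 After overnight attachment, reporter cells received test compounds, DMSO or positive controls and were incubated 5 hr at 37 C. FRET substrate was then added for 1.5 hr at room temperature before dual-emission fluorescence reading.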
A short description of assay [4]: qHTS assay to identify small molecule agonists of the NFkB signaling pathway - cell viability counter screen (AID 1159515; calls by dose curve; note: nearly all actives have a fitted effect of over 55% in size). Put shortly: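 Using the same wells as the NFkB reporter read, ME-180 NFkB-bla cells given compounds for 5 hr were assessed for viability via CellTiter-Glo, with luminescence taken after a 30 min room-temperature incubation.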
A short description of assay [5]: qHTS assay to identify small molecule agonists of the endoplasmic reticulum stress response signaling pathway (AID 1159516; active = well fitted activation curve with a large enough effect in the signal ratio in the repeat runs, not every such curve was filed as active; the % refers to the signal ratio). In a few lines: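 An ESRE-bla HeLa cell assay: compounds were pin-transferred from DMSO onto overnight-plated cells and left 5 hr at 37 C. Substrate was then loaded for 2 hr at room temperature before reading fluorescence at 460 nm and 530 nm.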

A short description of assay [6]: qHTS assay to identify small molecule agonists of the endoplasmic reticulum stress response signaling pathway - cell viability counter screen (AID 1159517; calls by dose curve;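 note: HeLa cells carrying an ER stress response element beta-lactamase reporter; nearly all actives have a fitted effect of over 50% in size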). Put shortly:
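Counter-screen wells were identical to the reporter wells. Cells were plated at 1,500 per well and dosed for 5 hr, then read for luminescence 30 min after CellTiter-Glo addition.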

Assay [7] in a line: qHTS assay to identify small molecule antagonists of the retinoid-related orphan receptor gamma (ROR-gamma) signaling pathway - cell viability counter screen (AID 1159520). Note: nearly all actives have a fitted effect of over 50% in size. Put shortly: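 Tet-on ROR gamma CHO cells were given compounds for 2 hr, then doxycycline hyclate at 1 uM final, and incubated 16 hr at 37 C. Viability was measured as ATP content by CellTiter-Glo luminescence.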

The target in assay [8] is Nuclear receptor ROR-gamma (Homo sapiens) (UniProt P51449). Kind of assay: qHTS assay to identify small molecule antagonists of the retinoid-related orphan receptor gamma (ROR-gamma) signaling pathway (AID 1159521). In a few lines: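 RORγ antagonism is scored from reduced reporter luminescence in Tet-on CHO cells. Induction used 1 uM final doxycycline hyclate for 16 h at 37 C, following a 2 h compound exposure.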

A short description of assay [9]: qHTS assay to identify small molecule agonists of the AP-1 signaling pathway - cell viability counter screen (AID 1159525; calls by dose curve; note: nearly all actives have a fitted effect of over 55% in size). Put shortly: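 AP-1-bla ME-180 cells in Opti-MEM with 0.5% dialyzed FBS, compound exposure 5 h at 37 C in 15-point titration. Viability read in the same wells as ATP content by CellTiter-Glo luminescence, normalised to tetra-n-octylammonium bromide and DMSO controls.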

Assay [10] in a line: qHTS assay to identify small molecule agonists of the AP-1 signaling pathway (AID 1159526; calls by dose curve).
Assay [11] concerns the target Retinoic acid receptor RXR-alpha (Homo sapiens) (UniProt P19793). Kind of assay: qHTS assay to identify small molecule agonists of the RXR signaling pathway (AID 1159527; calls by dose curve; note: nearly all actives have a fitted effect of over 35% in size). Put shortly:
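qHTS of the Tox21 10K library in GeneBLAzer RXR-alpha HEK 293T cells carrying a beta-lactamase reporter […]; 16 hr treatment, 9-cis retinoic acid as agonist control, FRET read-out.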

Assay [12] can be described thus: qHTS assay to identify small molecule agonists of the RXR signaling pathway - cell viability counter screen (AID 1159529). Note: nearly all actives have a fitted effect of over 50% in size. In a few lines:
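Cell viability is measured by CellTiter-Glo luminescence, 30 min at room temperature, in wells already read for beta-lactamase. Engineered HEK 293T cells (RXR-alpha-UAS-bla) are dosed 16 hr at 37 C. Tetraoctyl ammonium bromide serves as positive control.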

Assay [13] is described as follows: qHTS assay to identify small molecule antagonists of the retinoid acid receptor (RAR) signaling pathway - cell viability counter screen (AID 1159551). Note: nearly all actives have a fitted effect of over 35% in size. Put shortly:
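Retinol-stimulated (1 uM final) C3RL4 cells, compound 6 h, 37 C; readout CellTiter-Glo luminescence (ATP) after 30 min RT incubation.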

Assay [14] is described as follows: qHTS assay to identify small molecule antagonists of the retinoic acid receptor (RAR) signaling pathway (AID 1159552; note: nearly all actives have a fitted effect of over 50% in size). Put shortly: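 Quantitative HTS in C3RL4 RARE-luciferase reporter cells. Compounds were added with 1 uM (final) retinol; luminescence was read after 6 hr.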
Assay [15] is described as follows: qHTS assay to identify small molecule agonists of the retinoic acid receptor (RAR) signaling pathway (AID 1159553). Note: potency is the fitted concentration of half-maximal effect. To be noted: C3RL4 RARE luciferase reporter, agonist, 6 h; activation: at 73.3 µM (top of the series) unless noted. Put shortly:
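Reporter readout comes from luciferase under RARE control in C3RL4 cells; compound exposure lasts 6 hr at 37 C in 5% CO2, and luminescence is recorded following a 30 min room-temperature incubation with reagent.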

Assay [16] in a line: qHTS assay to identify small molecule antagonists of the estrogen related receptor (ERR) signaling pathway - cell viability counter screen (AID 1224818).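 Note: viability measured after 17.5 h of compound exposure.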 Put shortly: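 After a 6 h pre-incubation, ERR cells were dosed by pin tool with compounds, positive/negative controls or DMSO alone. Following 17.5 h at 37 C and 30 min with CellTiter-Fluor, fluorescence was recorded.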
Assay [17] is described as follows: qHTS assay to identify small molecule antagonists of the estrogen related receptor (ERR) signaling pathway (AID 1224819). In a few lines: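 Luminescence readout (One-Glo, 30 min, RT) of ERR cell line after 18 h compound exposure at 37 C; cells seeded 2,000/well, pre-incubated 6 h, compounds pinned from DMSO stocks.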
Assay [18] in a line: qHTS assay to identify small molecule agonists of the estrogen related receptor (ERR) signaling pathway (AID 1224820). Note: potency is the fitted concentration of half-maximal effect. Put shortly: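 Quantitative HTS of the LOPAC library used NTP ERR reporter cells treated 18 h at 37 C. Signal is luminescence after One-Glo addition and a 30 min room-temperature incubation.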
The test system of assay [19] is estrogen-related receptor alpha (ERRalpha) with PGC-1alpha coactivator, human. Briefly: qHTS assay to identify small molecule antagonists of the estrogen related receptor signaling pathway with the pleiotropic PPARgamma coactivator (PGC) (AID 1224821; calls by dose curve). Put shortly: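 Quantitative HTS for antagonism: PGC/ERR cells received compounds after 6 h attachment and were incubated 18 h at 37 C, with luminescence (One-Glo) as the endpoint.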

A short description of assay [20]: qHTS assay to identify small molecule antagonists of the estrogen related receptor signaling pathway with the pleiotropic PPARgamma coactivator (PGC) cell viability counter screen (AID 1224822;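 note: viability read after 17.5 h compound exposure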). In a few lines:
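PGC/ERR cells were plated at 2,000 per well and allowed 6 h to settle before compound addition. Following 17.5 h at 37 C, CellTiter-Fluor reagent was added and fluorescence was read 30 min later.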

Sequence of Retinoic acid receptor RXR-alpha (Homo sapiens) (P19793 whole entry, looked up): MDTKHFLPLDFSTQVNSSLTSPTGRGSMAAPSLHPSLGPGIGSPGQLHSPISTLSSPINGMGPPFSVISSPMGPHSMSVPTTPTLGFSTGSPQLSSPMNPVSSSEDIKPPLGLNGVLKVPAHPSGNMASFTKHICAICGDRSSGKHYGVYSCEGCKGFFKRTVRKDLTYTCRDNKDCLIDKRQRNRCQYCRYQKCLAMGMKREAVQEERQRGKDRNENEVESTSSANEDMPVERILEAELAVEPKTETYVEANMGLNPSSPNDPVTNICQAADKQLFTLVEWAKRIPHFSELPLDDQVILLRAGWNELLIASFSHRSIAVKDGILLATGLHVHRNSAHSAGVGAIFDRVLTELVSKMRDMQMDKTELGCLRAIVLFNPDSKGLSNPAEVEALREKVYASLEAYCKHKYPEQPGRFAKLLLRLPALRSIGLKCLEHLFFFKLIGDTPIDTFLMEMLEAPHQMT

As to `CCN(CC)C(=O)SCc1ccc(Cl)cc1`, the Potency entry in assay [1], in assay [2], in assay [4], in [6], in assay [7] and in [8] was “inactive” throughout. The Potency entry in [9], in assay [11], in [12], in assay [13] and in [14] was “inactive” in each case. In addition, the molecule was called inactive in assay [3], in [5] and in [10].

As to `Nc1ccc(Cl)cc1N`, the Potency result in [1] was “inactive and 43.6 µM (active)”; in assay [15], 1.6 µM (active) and 545 nM (active); in assay [18], 5.88 µM (active). Further, the Potency result in [2], in assay [4], in [6], in assay [7], in assay [8] and in [9] was “inactive” throughout. For the same molecule, the Potency entry in assay [11], in [12], in assay [14], in assay [17], in assay [19] and in [20] was “inactive” throughout. The result in assay [3], in assay [5], in assay [10] and in assay [16] was inactive.

In the case of `O=P(O)(O)CCCl`, the Potency entry in [1], in assay [2], in assay [4], in [6], in assay [7] and in assay [8] was “inactive” each time. Also, the Potency result in assay [9], in [11], in assay [12], in assay [13], in [14] and in assay [15] was “inactive” in each case. The molecule was called inactive in [3], in [5] and in assay [10].

`CCCCCCCCOC(=O)c1ccccc1C(=O)OCCCCCCCC`: the Potency entry in [1], in [2], in [4], in [6], in [7] and in [8] was “inactive” throughout. The Potency result in [9], in [11], in [12], in [13], in [14] and in assay [15] was “inactive” each time. In addition, the result in assay [3], in assay [5] and in [10] was inactive.

Take `CNC(=O)N(C)c1nnc(C(C)(C)C)s1`: the Potency entry in assay [1], in assay [2], in assay [4], in [6], in assay [7] and in [8] was “inactive” in each case. For the same molecule, the Potency result in assay [9], in [11], in assay [12], in [13], in assay [14] and in assay [15] was “inactive” each time. The call in assay [3], in [5] and in assay [10] was inactive.

Take `NCc1cccnc1`: the Potency result in assay [1], in assay [2], in assay [4], in assay [6], in [7] and in assay [8] was “inactive” each time. Further, the Potency result in [9], in assay [11], in assay [12], in [13], in assay [14] and in [15] was “inactive” throughout. The molecule was classed as inactive in assay [3], in assay [5] and in assay [10].

Regarding `CC(O)CCO` (stereo unspecified), the Potency result in [1], in [2], in assay [4], in [6], in [7] and in [8] was “inactive” throughout. The Potency entry in assay [9], in assay [11], in assay [12], in assay [13], in assay [14] and in [15] was “inactive” in each case. The molecule was classed as inactive in assay [3], in assay [5] and in [10].

On to `COc1ccc(C=O)cc1`, for which the Potency result in [1], in assay [2], in assay [4], in assay [6], in assay [7] and in [8] was “inactive” in each case. In addition, the Potency entry in assay [9], in assay [11], in assay [12] and in [13] was “inactive” throughout. Also, the molecule was called inactive in assay [3], in [5] and in assay [10].

As for `C=CCc1ccc2c(c1)OCO2`, the Potency result in assay [1], in assay [2], in assay [4], in assay [6], in assay [7] and in assay [8] was “inactive” throughout. In addition, the Potency entry in assay [9], in assay [11], in assay [12], in [13], in assay [14] and in [15] was “inactive” in each case. For the same molecule, the outcome in assay [3], in assay [5] and in [10] was inactive.

(Values after PubChem BioAssay (Tox21).)
